Laboratory results as given in PubChem BioAssay (NCI).
This is part of a sample that, as a whole, favours compounds with a hit. Of some 83,000 tested, about 20% had one in any assay.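 A percent growth of 40 corresponds to 60% growth inhibition; 0 means no net growth; -100 means all cells died. Active threshold: below 10.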 Unmarked numbers belong to inactive results. Activity calls are given as the source filed them.

Legend:
Experiment in all cases: NCI-60 one-dose screen, 48 h (100 = growth as untreated, 0 = no growth, -100 = all killed)
Conditions in all cases: 10 µM unless noted
[1] = test system: SK-MEL-2 melanoma
[2] = test system: EKVX NSCLC
[3] = test system: SN12C renal
[4] = test system: UO-31 renal
[5] = test system: TK-10 renal
[6] = test system: ACHN renal
[7] = test system: CAKI-1 renal
[8] = test system: A498 renal
[9] = test system: CCRF-CEM leukemia
[10] = test system: MOLT-4 leukemia
[11] = test system: SR leukemia
[12] = test system: RPMI-8226 leukemia
[13] = test system: OVCAR-8 ovarian
[14] = test system: OVCAR-5 ovarian
[15] = test system: OVCAR-4 ovarian
[16] = test system: SK-OV-3 ovarian
[17] = test system: IGROV1 ovarian
[18] = test system: HS 578T breast
[19] = test system: NCI/ADR-RES ovarian

Compound	growth [1]	growth [2]	growth [3]	growth [4]	growth [5]	growth [6]	growth [7]	growth [8]	growth [9]	growth [10]	growth [11]	growth [12]	growth [13]	growth [14]	growth [15]	growth [16]	growth [17]	growth [18]	growth [19]
NC(N)=NS(=O)(=O)c1ccc(N=Nc2c(N)nn(-c3ccc([N+](=O)[O-])cc3[N+](=O)[O-])c2N)cc1	106%	99%	101%	82.5%	120%	101%	90.5%	94.5%	97.7%	99.4%	107%	99.1%	100%	106%	104%	91.4%	103%	97.9%	99.3%
Nc1cc(C(=O)N/N=C\c2ccc(OC(F)F)c(OC3CCCC3)c2)nn1CC(O)c1ccccc1 (configuration not stated)	101%	104%	105%	76.5%	112%	105%	81.9%	100%	92.3%	78.5%	88.1%	87.5%	96.9%	108%	91.4%	105%	108%	109%	109%
CN1CCN(CCCCCC(=O)Nc2nc(-c3cccc(NS(=O)(=O)c4cccc5c(N(C)C)cccc45)c3)cs2)CC1	102%	74.7%	70.6%	75.1%	119%	88.4%	74.3%	88.6%	59.8%	39.5%	-4.68% (active)	34.9%	87.8%	91.6%	89.6%	105%	87.8%	73.1%	94.1%
O=[N+]([O-])c1ccc(NC(=S)NNC(=S)Nc2ccc(Br)cc2)cc1	105%	83.5%	88.3%	70%	127%	70.8%	75.6%	82.5%	89.1%	74.9%	79.4%	79.4%	98.6%	91.4%	98.2%	100%	71.7%	107%	84.5%
Clc1ccc2c(N/N=C/c3c[nH]c4ccccc34)ccnc2c1	-82.2% (active)	-79.3% (active)	-77.2% (active)	-95.1% (active)	-91.9% (active)	-98.1% (active)	-97.5% (active)	-93.6% (active)	-10% (active)	-48.5% (active)	2.13% (active)	-25% (active)	-68% (active)	-83.9% (active)	-61.2% (active)	-85.6% (active)	-87.2% (active)	-47% (active)	-71.8% (active)
C/C(=N\NC(=O)/C=C/CC(=O)O)c1nnn(-c2ccc([N+](=O)[O-])cc2)c1C	99.5%	101%	101%	87.8%	94.1%	104%	91.5%	110%	109%	105%	95.4%	101%	101%	108%	106%	106%	103%	116%	102%
COc1ccc2c(c1)C=CC1(O2)Oc2ccc(OC)cc2C=C1C (configuration not stated)	47.3%	47.3%	51.9%	44.9%	98%	38%	30.3%	7.58% (active)	7.74% (active)	9.45% (active)	11.3%	19%	17.5%	29.7%	74.6%	57.2%	24.5%	22.3%	9.17% (active)
C#C[C@]1(O)CC[C@H]2[C@@H]3CC=C4c5sc(NCc6ccccc6)nc5CC[C@]4(C)[C@H]3CC[C@@]21C	-17.9% (active)	55.4%	83.6%	13.2%	76.8%	61.8%	50.6%	8.6% (active)	6.53% (active)	-11.7% (active)	3.34% (active)	-25.3% (active)	65.2%	84%	73.6%	-10% (active)	76.8%	-4.78% (active)	72.4%
